Assay outcomes: PubChem, National Center for Advancing Translational Sciences (NCATS)
LDHA block – blocks human lactate dehydrogenase A; P00338; purified LDHA, NADH/diaphorase-resazurin fluorescence; hits give low values; activity change, % (values are at about 110 or 230 µM); 480,000 compounds, 0.15% hits; AID 1347041; in the data active = activity change below about -30%; inconclusive = mostly about -25% to -30%
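Human LDH5 (2 nM) was incubated with 0.06 mM NADH and 0.2 mM pyruvate for 5 min at room temperature in Tris pH 7.4. Remaining NADH was coupled through diaphorase/resazurin, and resorufin fluorescence was read at 0 and 20 min.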
IL1B secr inh – inhibitors of inflammasome signaling (IL-1 beta secretion); THP-1 LPS/ATP IL-1B secretion, AlphaLISA, 16 h; hits give low values; activity change, % at 57.5 µM; 360,000 compounds, 4.7% hits; AID 743279; in the data active = activity change below about -50%; inconclusive = mostly about -30% to -49%
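THP-1 cells pretreated 1 hr with compounds (up to 57.5 uM final), then stimulated with LPS (250 ng/mL final) plus ATP (1.25 mM final); secreted IL-1B measured by AlphaLISA after 16 hr, decreased signal indicating inhibition.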
RORg inh – inhibitors of mouse ROR gamma transcriptional activity; P51450; Drosophila S2 Gal4-RORgamma UAS-luciferase reporter, 20 h; Potency, µM (doses to about 53.6 µM), actives largely listed as inhibitors; 310,000 compounds, 5.4% hits; note: nearly all actives have a fitted effect of over 60% in size
Target sequence (P51450 whole entry, looked up, the tested form may be a part): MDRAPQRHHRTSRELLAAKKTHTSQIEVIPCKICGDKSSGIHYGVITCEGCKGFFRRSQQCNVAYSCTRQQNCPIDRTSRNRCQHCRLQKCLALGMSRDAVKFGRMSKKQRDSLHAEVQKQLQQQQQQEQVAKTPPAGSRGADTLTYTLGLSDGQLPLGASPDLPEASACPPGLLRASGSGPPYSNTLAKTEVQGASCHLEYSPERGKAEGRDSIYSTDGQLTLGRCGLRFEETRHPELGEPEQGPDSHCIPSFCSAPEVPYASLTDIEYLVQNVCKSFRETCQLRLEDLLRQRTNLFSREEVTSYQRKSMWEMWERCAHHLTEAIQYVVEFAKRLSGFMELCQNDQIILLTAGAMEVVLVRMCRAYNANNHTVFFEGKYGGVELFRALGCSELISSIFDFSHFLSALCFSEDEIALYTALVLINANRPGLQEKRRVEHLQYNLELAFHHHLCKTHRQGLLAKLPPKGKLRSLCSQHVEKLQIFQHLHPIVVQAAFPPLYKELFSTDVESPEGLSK
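In this cell-based reporter format, copper sulfate (700 uM final) drives Gal4–ROR gamma fusion expression from a metallothionein promoter in Drosophila Schneider cells; compounds preincubated 1 hr, reporter read after 20 hr at ambient temperature.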
VP16 counter – counter-screen for ROR gamma inhibitors: Gal4-VP16 reporter. Drosophila S2 Gal4-VP16 UAS-luciferase, luminescence, 20 h. Potency, µM (top dose mostly 53.6 µM), most hits filed as inhibitors. 310,000 compounds, 3.5% hits;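 note: Gal4-VP16 expression switched on by copper sulfate through the metallothionein promoter; nearly all actives have a fitted effect of over 50% in size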
DT40 TDP1 no CPT – qHTS for Inhibitors of human tyrosyl-DNA phosphodiesterase 1 (TDP1): qHTS in cells in absence of CPT. DT40 Tdp1-/- hTDP1 cells, no CPT, ATP luminescence, 48 h. Potency, µM (doses to about 46.2 µM), most hits filed as inhibitors. 420,000 compounds, 15% hits. AID 686978, 2013; note: nearly all actives have a fitted effect of over 55% in size
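Chicken DT40 Tdp1-/- cells complemented with human TDP1, screened without camptothecin (DMSO vehicle only), 400 cells/well. Compounds pin-transferred, cells incubated at 37 °C for at least 48 hr. Growth read as ATP-dependent luminescence (CellTiter-Glo, 30 min at RT).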
TDP1 cell CPT – growth inhibition of DT40 Tdp1-/-;hTDP1 cells with camptothecin (screen for TDP1 inhibitors); chicken DT40 Tdp1-/-;hTDP1 cells + 20 nM CPT, ATP luminescence, 48 h; AID 686979; 420,000 compounds, 12% hits; Potency, µM (titrated, usually from 46.2 µM), actives largely listed as inhibitors; note: nearly all actives have a fitted effect of over 55% in size
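Cell growth measured by CellTiter-Glo luminescence after a minimum 48 h, 37 C compound exposure with 20 nM CPT in Tdp1-knockout DT40 cells stably expressing hTDP1, seeded 400/well; qHTS titration format.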
Numbers stand for hits. Only some compounds are listed: those with a hit (about 18% of all), similar ones and a draw of the others. Unless noted, calls come from the whole dose curve; as a rule, active = well fitted curve in the direction sought with a large enough effect; inconclusive = small, poorly fitted or top-dose-only effect, or another doubt; inactive = no such curve, though single readings can be large; an effect the other way counts as inactive or inconclusive.

CC1=C(C(=O)Nc2ccc(C)cc2C)C(c2cccc3ccccc23)NC(=S)N1 (stereo unspecified) was read as LDHA block inactive.
For CCOC(=O)N1CCN(c2nc3ccc(C(=O)c4ccccc4)cc3n3cnnc23)CC1 the results were LDHA block inactive, IL1B secr inh inactive, RORg inh inactive, VP16 counter inactive, DT40 TDP1 no CPT inconclusive and TDP1 cell CPT inconclusive.
For CC(C)CNC(=O)NC(=O)CSc1nc2ccccc2n1CC(C)C the results were LDHA block inactive, IL1B secr inh inactive, RORg inh inactive, VP16 counter inactive, DT40 TDP1 no CPT 23µM and TDP1 cell CPT inconclusive.
Screening O=C(CCc1nc2cccnc2n1-c1ccccc1)Nc1ccc(Cl)c(Cl)c1 returned LDHA block inactive, DT40 TDP1 no CPT 18µM and TDP1 cell CPT inconclusive.
For Cc1cc(C(C)(C)CC(C)(C)C)ccc1OCCOCC[N+](C)(C)Cc1ccccc1 the results were LDHA block inactive, IL1B secr inh inactive, RORg inh inconclusive, VP16 counter 18µM, DT40 TDP1 no CPT 4.1µM and TDP1 cell CPT 3.7µM.
For CCN(c1ccccc1)S(=O)(=O)c1cccc(C(=O)NCC(c2cccs2)N2CCOCC2)c1 (stereo unspecified) the results were LDHA block inactive, IL1B secr inh inconclusive, DT40 TDP1 no CPT inconclusive and TDP1 cell CPT 21µM.
`COc1cccc(C#Cc2c(CO)[nH]c3ccccc23)c1` gave LDHA block inactive, IL1B secr inh inactive, DT40 TDP1 no CPT inconclusive and TDP1 cell CPT 18µM.
`Cc1cc(C)cc(N2CC(O)=C(c3nc4ccccc4c(=O)[nH]3)C2=N)c1` gave LDHA block inactive, IL1B secr inh inactive, RORg inh inactive, VP16 counter inactive, DT40 TDP1 no CPT 9.2µM and TDP1 cell CPT 13µM.
Screening COc1ccc(C(=O)N(Cc2nc3nc(C)cc(=O)n3[nH]2)c2ccc(C)cc2)cc1 returned LDHA block inactive.
For CCOC(=O)c1[nH]c(C)c(C(=O)c2ccc(C)cc2)c1C the results were LDHA block inactive, IL1B secr inh inactive, RORg inh inactive, VP16 counter inactive, DT40 TDP1 no CPT 2.1µM and TDP1 cell CPT 2.3µM.
`CCSc1nnc(-c2nn(C)c3c2CN(S(=O)(=O)c2ccc4c(c2)CCC4)CC3)n1C` gave LDHA block inactive.
Cc1cc(/C=C(/C#N)c2nc3ccccc3[nH]2)c(C)n1-c1cccc([N+](=O)[O-])c1 was read as LDHA block inactive, IL1B secr inh -62, RORg inh inactive, VP16 counter inactive, DT40 TDP1 no CPT 13µM and TDP1 cell CPT 16µM.
COc1ccc(N2CCN(Cc3nc4c(c(=O)n(C)c(=O)n4C)n3CC(C)=O)CC2)cc1 was read as LDHA block inactive, IL1B secr inh inactive, RORg inh inconclusive, VP16 counter inactive, DT40 TDP1 no CPT 23.1µM and TDP1 cell CPT 13µM.
For CCCCCOC(=O)c1ccc(NC(=O)c2ccco2)cc1 the results were LDHA block inactive, IL1B secr inh inactive, RORg inh inactive, VP16 counter inactive, DT40 TDP1 no CPT inconclusive and TDP1 cell CPT inactive.
Screening CCc1ccc(CNC(=O)c2ccc(-c3nc(CSc4ccc(C)cc4)c(C)o3)cc2)cc1 returned LDHA block inactive, DT40 TDP1 no CPT inactive and TDP1 cell CPT inactive.
Screening N#Cc1c(N2CCN(c3ccc([N+](=O)[O-])cc3)CC2)[n+](=O)c2ccc(Cl)cc2n1[O-] returned LDHA block inactive, IL1B secr inh inactive, DT40 TDP1 no CPT 1.16µM and TDP1 cell CPT 0.461µM.
For O=C(Cc1ccc2c(c1)CCCC2)NC1CCc2ccccc21 (stereo unspecified) the results were LDHA block inactive.
O=C(/C=C\Nc1cccc(F)c1)c1cccs1 was read as LDHA block inactive, IL1B secr inh inactive, RORg inh inactive, VP16 counter inactive, DT40 TDP1 no CPT inactive and TDP1 cell CPT inactive.
Screening CN1/C(=C\C(=O)C[n+]2ccc(C(=O)c3ccccc3)cc2)C(C)(C)c2ccccc21 returned LDHA block inactive, IL1B secr inh inactive, RORg inh inconclusive, VP16 counter inactive, DT40 TDP1 no CPT 1.2µM and TDP1 cell CPT 0.82µM.
For CC(C)NC(=O)c1cc(=O)[nH]c2ccc(S(=O)(=O)Nc3ccc(F)cc3)cc12 the results were LDHA block inactive.
Screening O=C(NCCCN1CCN(c2ccccc2)CC1)c1sc2ncccc2c1-n1cccc1 returned LDHA block inactive, DT40 TDP1 no CPT inconclusive and TDP1 cell CPT inconclusive.
For COc1cc(F)ccc1-c1ccc(=O)n(Cc2cccc(F)c2)n1 the results were LDHA block inactive.
For COc1ccc(CN(C)CC(=O)Nc2cc(OC)c([N+](=O)[O-])cc2C)c(OC)c1 the results were LDHA block inactive, IL1B secr inh inconclusive, RORg inh inactive, VP16 counter inactive, DT40 TDP1 no CPT 14.6µM and TDP1 cell CPT 13µM.
Cc1cc(C)cc(C(=O)NC(=S)Nc2ccc3c(c2)OCCO3)c1 was read as LDHA block inactive, IL1B secr inh inactive, RORg inh inconclusive, VP16 counter 3.2µM, DT40 TDP1 no CPT inconclusive and TDP1 cell CPT 16µM.
Cc1nn(CC(=O)Nc2ccc3c(c2)nc(CCN2CCCCC2)n3C)c(=O)c2ccccc12 was read as LDHA block inactive, IL1B secr inh inactive, RORg inh inactive, VP16 counter inactive, DT40 TDP1 no CPT inconclusive and TDP1 cell CPT 11µM.
For Cn1c(=O)c2c(-c3ccccc3)n3c(c2n(C)c1=O)C(c1coc2ccccc2c1=O)OCC3(C)C (stereo unspecified) the results were LDHA block inactive.
For Cc1nc2ccccn2c1C(=O)NNC(=S)Nc1ccc(Cl)cc1 the results were LDHA block inactive, IL1B secr inh inactive, RORg inh inactive, VP16 counter inconclusive, DT40 TDP1 no CPT 18.4µM and TDP1 cell CPT inconclusive.
C=C(C)COc1ccc(-c2[nH]ncc2-c2ccccc2OC)c(O)c1 was read as LDHA block inactive, IL1B secr inh -60, RORg inh 8.9µM, VP16 counter 13µM, DT40 TDP1 no CPT 26µM and TDP1 cell CPT 26µM.
Screening COc1cccc2c(C)nc(NC3=NCN(CCO)CN3)nc12 returned LDHA block inactive.
For Cc1cc(Cl)ccc1NC(=O)Cn1nc(C)c2ccccc2c1=O the results were LDHA block inactive.
CCC(C)[C@H]1CN=C(N)N1CC1CCCCC1 (stereo partly specified) was read as LDHA block inactive, IL1B secr inh inactive, DT40 TDP1 no CPT 2.3µM and TDP1 cell CPT 2.6µM.
Screening O=c1[nH]c(=O)n(Cc2ccccc2)c2c1CN(Cc1ccccc1Cl)CN2 returned LDHA block inactive.
For Cc1cc(C)n(CCCC(=O)O)n1 the results were LDHA block inactive, IL1B secr inh -67, RORg inh inactive, VP16 counter inactive, DT40 TDP1 no CPT inactive and TDP1 cell CPT inactive.
Screening COc1ccc(C2CCCN2Cc2cccc(C)c2)cc1 (stereo unspecified) returned LDHA block inactive.
